# Experimental data as given in PubChem BioAssay.
# Activity calls are given as the source filed them.
# What was measured:
# [1] = tested on: PRMT1 (protein arginine N-methyltransferase 1); assay: PRMT1 binders on small-molecule microarrays, primary screen, biochemical, small-molecule microarray, 635 nm fluorescence (AID 1088); conditions: small-molecule microarray binding, higher = more signal;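 note: binding of Prmt1 protein to compounds spotted on small-molecule microarray slides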
# [2] = yeast growth modulation, basal conditions, primary screen, YJM789 clinical isolate, OD600, 24 h (AID 1089);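 note: growth of clinical yeast isolate S. cerevisiae YJM 789 seeded 1000 cells per well; test concentration not given here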; conditions: S. cerevisiae YJM789 growth, higher = more signal, called active from +8 up or from −8 down
# [3] = fission yeast growth modulation, primary screen, strain 972, OD600, 24 h, no modulator (AID 1090);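 note: basal condition with compound alone and no growth modifier present; test concentration not given here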; conditions: S. pombe 972 growth, higher = more signal, called active from +8 up or from −8 down
# [4] = S. cerevisiae growth modulation with rapamycin, primary screen, strain BY4716, OD600, 96 h (AID 1091); conditions: higher = more signal, called active from +8 up or from −8 down; note: test concentration not given here
# [5] = biological target: Torsin-1A-interacting protein 2 (Homo sapiens) (UniProt Q8NFQ8); assay: LULL1 binders on small-molecule microarray, primary screen, cell lysate, human LULL1 lysate, 635/667 nm fluorescence (AID 1092); conditions: hLULL1 lysate binding, 635 nm fluorescence, higher = more signal;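 note: probe is lysate of COS7 cells overexpressing human LULL1; score merges per-feature 667 nm fluorescence with signal-to-noise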
# [6] = E. coli growth modulation, two-sided OD650, primary screen, E. coli filamentation project, strain DRC41, 24 h (AID 1093); conditions: OD650, 24 h, higher = more signal, called active from +8 up or from −8 down;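 note: MC1000 strain lacking acrAB efflux and sulA so SOS filamentation is blocked; test concentration not given here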
# [7] = small-molecule microarray binders of probe aLefty2, primary screen, biochemical, biotinylated probe, 635/667 nm fluorescence (AID 1094); conditions: higher = more signal;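 note: score merges spot fluorescence near 667 nm with spot signal-to-noise ratio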
# [8] = tested on: Noggin (protein binding on small-molecule microarray); assay: Noggin binders on small-molecule microarray, primary screen, biochemical, 635/667 nm fluorescence (AID 1095); conditions: 635 nm fluorescence, higher = more signal;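 note: score merges 667 nm feature fluorescence with signal to noise over triplicate slides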
# [9] = biological target: Neurogenic locus notch homolog protein 3 (Homo sapiens) (UniProt Q9UM47); assay: NOTCH3 binders on small-molecule microarray, primary screen, biochemical, 635/667 nm fluorescence (AID 1096); conditions: NOTCH3 binding, 635 nm fluorescence, higher = more signal
# [10] = small-molecule microarray binders of probe aEGFR, primary screen, biochemical, biotinylated probe, 635/667 nm fluorescence (AID 1097); conditions: higher = more signal;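 note: probe is a biotinylated anti-EGFR antibody binding compounds printed on slides; score combines fluorescence near 667 nm and signal to noise of each spot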
# [11] = tested on: Plasmodium falciparum Sir2 (PF13_0152, Sir2A); assay: pfSir2 binders on small-molecule microarrays, primary screen, biochemical, small-molecule microarray, 635 nm fluorescence (AID 1098); conditions: small-molecule microarray binding, fluorescence 635 nm; higher = more signal;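 note: score merges spot fluorescence intensity with its signal-to-noise ratio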
# [12] = small-molecule microarray binders of probe aDKK1, primary screen, biochemical, biotinylated probe, 635/667 nm fluorescence (AID 1099); conditions: higher = more signal;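 note: score merges 667nm spot fluorescence with signal to noise across triplicate slides; reference of the scale not given here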
# [13] = small-molecule microarray binders of probe aCHRDL2, primary screen, biochemical, biotinylated probe, 635/667 nm fluorescence (AID 1100); conditions: higher = more signal
# [14] = splicing luciferase reporter signal modulators, primary screen, spliceosome inhibition project, cell-based, HEK293, splice +/- reporter (AID 1101); conditions: luminescence, 24 h, higher = more signal, called active from +8 up or from −8 down;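 note: HEK293 cells carrying a splicing-competent luciferase reporter gene; test concentration not given here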
# [15] = biological target: Fibroblast growth factor 10 (Homo sapiens) (UniProt O15520); assay: FGF10 binders on small-molecule microarrays, primary screen, biochemical, small-molecule microarray, 635 nm fluorescence (AID 1102); conditions: FGF10 binding, fluorescence 635 nm, higher = more signal
# [16] = tested on: glycogen synthase kinase-3 (GSK3A per assay name; protocol says GSK3B); assay: GSK3 binders on small-molecule microarrays, primary screen, biochemical, small-molecule microarray, 635 nm fluorescence, GSK3A (AID 1103); conditions: small-molecule microarray binding, fluorescence 635 nm; higher = more signal; note: the record names both GSK3A and GSK3B
# [17] = biological target: Epidermal growth factor receptor (Homo sapiens) (UniProt P00533); assay: EGFR binders on small-molecule microarrays, primary screen, biochemical, small-molecule microarray, 635 nm fluorescence (AID 1104); conditions: EGFR binding, higher = more signal;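 note: score merges 667 nm emission intensity with spot signal to noise over triplicate slides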
# [18] = biological target: Follistatin-related protein 3 (Homo sapiens) (UniProt O95633); assay: FSTL3 binders on small-molecule microarrays, primary screen, biochemical, small-molecule microarray, 635 nm fluorescence (AID 1105); conditions: FSTL3 binding, higher = more signal;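 note: score merges emission near 667 nm and signal to noise per printed spot across three slides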
# [19] = biological target: Dickkopf-related protein 1 (Homo sapiens) (UniProt O94907); assay: DKK1 binders on small-molecule microarrays, primary screen, biochemical, small-molecule microarray, 635 nm fluorescence scan (AID 1106); conditions: DKK1 binding, higher = more signal;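 note: score merges emission near 667 nm with signal to noise over three replicate slides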
# [20] = tested on: Inhibin beta A chain (activin A); assay: INHBA (activin A) binders on microarrays, primary screen, biochemical, small-molecule microarray, 635 nm fluorescence scan (AID 1107); conditions: small-molecule microarray binding, higher = more signal;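 note: mouse activin A protein probed at 4.33 µg/mL on printed slides; score merges bound-protein fluorescence near 667 nm with spot signal-to-noise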
# Chain of Follistatin-related protein 3 (Homo sapiens) (O95633 whole entry, looked up): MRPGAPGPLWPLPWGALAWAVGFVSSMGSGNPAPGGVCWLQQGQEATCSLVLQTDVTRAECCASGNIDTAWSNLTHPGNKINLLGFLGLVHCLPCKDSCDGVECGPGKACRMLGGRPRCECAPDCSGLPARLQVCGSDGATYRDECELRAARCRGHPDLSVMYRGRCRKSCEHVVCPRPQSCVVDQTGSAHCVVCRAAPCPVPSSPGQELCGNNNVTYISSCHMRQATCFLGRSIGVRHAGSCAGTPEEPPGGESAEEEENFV
# Chain of Neurogenic locus notch homolog protein 3 (Homo sapiens) (Q9UM47 whole entry, looked up): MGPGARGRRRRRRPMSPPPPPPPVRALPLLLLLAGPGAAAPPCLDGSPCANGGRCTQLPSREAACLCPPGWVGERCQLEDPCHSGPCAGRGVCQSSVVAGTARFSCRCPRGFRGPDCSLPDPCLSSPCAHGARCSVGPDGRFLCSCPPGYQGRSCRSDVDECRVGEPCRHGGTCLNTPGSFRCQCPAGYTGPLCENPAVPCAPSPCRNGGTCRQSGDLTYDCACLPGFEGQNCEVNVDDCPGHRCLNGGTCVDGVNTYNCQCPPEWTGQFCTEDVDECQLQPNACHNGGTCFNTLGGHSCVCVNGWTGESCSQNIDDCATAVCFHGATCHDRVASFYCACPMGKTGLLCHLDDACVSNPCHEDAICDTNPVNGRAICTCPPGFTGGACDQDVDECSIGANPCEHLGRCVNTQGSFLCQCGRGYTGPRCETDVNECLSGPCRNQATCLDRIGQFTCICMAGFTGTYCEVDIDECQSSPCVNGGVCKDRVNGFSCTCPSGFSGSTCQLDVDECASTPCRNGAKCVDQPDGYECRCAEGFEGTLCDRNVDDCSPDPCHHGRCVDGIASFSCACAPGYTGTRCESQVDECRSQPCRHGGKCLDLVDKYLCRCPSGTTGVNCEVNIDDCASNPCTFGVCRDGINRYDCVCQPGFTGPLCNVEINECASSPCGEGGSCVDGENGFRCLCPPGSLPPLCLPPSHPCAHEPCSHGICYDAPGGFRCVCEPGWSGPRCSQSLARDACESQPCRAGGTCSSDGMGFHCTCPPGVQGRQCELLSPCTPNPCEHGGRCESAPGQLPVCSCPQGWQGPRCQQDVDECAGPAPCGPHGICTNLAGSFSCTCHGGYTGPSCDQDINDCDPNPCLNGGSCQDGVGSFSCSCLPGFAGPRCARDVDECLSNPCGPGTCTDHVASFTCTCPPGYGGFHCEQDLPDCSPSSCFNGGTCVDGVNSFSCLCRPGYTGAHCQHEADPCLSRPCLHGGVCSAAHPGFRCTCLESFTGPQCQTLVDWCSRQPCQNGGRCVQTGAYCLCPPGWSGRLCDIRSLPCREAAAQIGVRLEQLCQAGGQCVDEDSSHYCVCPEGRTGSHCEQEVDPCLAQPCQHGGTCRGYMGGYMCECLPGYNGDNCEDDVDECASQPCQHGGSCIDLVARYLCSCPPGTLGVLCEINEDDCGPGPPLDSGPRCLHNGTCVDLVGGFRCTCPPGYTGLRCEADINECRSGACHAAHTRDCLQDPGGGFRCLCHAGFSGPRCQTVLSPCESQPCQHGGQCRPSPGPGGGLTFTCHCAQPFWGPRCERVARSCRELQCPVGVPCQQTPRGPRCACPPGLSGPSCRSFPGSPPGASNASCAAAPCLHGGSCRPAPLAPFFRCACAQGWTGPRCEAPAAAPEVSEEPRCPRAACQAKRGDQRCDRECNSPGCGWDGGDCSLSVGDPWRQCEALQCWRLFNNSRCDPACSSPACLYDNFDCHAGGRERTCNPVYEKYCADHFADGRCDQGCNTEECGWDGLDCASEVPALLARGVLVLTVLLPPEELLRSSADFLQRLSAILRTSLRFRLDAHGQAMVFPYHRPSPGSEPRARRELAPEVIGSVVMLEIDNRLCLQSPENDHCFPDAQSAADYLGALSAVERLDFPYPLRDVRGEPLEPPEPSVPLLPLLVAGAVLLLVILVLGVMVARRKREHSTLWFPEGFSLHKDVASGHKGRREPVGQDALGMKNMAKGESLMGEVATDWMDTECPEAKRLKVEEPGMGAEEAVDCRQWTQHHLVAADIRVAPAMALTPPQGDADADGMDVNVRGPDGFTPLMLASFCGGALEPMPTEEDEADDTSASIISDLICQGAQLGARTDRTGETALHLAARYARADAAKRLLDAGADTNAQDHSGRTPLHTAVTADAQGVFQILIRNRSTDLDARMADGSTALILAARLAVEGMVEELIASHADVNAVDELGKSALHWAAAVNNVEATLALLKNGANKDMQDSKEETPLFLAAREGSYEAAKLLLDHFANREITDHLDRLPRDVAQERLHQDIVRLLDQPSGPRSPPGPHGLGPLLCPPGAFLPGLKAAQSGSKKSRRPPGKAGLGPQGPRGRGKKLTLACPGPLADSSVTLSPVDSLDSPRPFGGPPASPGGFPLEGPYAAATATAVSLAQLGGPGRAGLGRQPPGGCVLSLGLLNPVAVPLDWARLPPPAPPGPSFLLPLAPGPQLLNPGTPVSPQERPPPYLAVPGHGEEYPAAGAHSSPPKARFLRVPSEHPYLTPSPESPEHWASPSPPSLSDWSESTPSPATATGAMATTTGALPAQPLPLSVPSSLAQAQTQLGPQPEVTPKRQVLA
# Chain of Torsin-1A-interacting protein 2 (Homo sapiens) (Q8NFQ8 whole entry, looked up): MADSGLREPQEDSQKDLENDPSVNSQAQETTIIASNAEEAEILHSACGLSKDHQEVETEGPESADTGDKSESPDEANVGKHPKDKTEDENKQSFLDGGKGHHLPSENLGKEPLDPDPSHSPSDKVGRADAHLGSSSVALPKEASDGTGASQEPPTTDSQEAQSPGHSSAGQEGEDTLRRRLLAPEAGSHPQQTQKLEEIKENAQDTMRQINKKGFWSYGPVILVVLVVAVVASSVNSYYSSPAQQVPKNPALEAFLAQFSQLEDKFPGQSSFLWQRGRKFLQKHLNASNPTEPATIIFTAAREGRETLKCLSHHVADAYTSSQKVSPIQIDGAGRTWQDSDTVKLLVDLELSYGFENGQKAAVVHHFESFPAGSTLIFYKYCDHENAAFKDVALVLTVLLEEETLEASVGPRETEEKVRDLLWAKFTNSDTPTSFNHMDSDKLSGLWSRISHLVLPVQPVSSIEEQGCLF
# Chain of Dickkopf-related protein 1 (Homo sapiens) (O94907 whole entry, looked up): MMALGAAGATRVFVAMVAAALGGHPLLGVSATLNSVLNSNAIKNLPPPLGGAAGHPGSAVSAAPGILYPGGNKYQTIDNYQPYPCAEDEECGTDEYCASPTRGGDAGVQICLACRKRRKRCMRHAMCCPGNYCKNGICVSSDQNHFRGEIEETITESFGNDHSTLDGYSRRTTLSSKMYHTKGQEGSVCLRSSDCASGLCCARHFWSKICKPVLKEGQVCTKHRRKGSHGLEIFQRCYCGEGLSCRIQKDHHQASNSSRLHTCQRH
# Chain of Fibroblast growth factor 10 (Homo sapiens) (O15520 whole entry, looked up): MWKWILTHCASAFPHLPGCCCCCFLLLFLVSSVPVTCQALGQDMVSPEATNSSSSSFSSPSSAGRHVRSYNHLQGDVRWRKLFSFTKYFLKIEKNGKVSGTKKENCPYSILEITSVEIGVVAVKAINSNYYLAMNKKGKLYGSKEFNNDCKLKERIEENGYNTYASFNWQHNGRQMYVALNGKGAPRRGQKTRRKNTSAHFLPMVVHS
# Chain of Epidermal growth factor receptor (Homo sapiens) (P00533 whole entry, looked up): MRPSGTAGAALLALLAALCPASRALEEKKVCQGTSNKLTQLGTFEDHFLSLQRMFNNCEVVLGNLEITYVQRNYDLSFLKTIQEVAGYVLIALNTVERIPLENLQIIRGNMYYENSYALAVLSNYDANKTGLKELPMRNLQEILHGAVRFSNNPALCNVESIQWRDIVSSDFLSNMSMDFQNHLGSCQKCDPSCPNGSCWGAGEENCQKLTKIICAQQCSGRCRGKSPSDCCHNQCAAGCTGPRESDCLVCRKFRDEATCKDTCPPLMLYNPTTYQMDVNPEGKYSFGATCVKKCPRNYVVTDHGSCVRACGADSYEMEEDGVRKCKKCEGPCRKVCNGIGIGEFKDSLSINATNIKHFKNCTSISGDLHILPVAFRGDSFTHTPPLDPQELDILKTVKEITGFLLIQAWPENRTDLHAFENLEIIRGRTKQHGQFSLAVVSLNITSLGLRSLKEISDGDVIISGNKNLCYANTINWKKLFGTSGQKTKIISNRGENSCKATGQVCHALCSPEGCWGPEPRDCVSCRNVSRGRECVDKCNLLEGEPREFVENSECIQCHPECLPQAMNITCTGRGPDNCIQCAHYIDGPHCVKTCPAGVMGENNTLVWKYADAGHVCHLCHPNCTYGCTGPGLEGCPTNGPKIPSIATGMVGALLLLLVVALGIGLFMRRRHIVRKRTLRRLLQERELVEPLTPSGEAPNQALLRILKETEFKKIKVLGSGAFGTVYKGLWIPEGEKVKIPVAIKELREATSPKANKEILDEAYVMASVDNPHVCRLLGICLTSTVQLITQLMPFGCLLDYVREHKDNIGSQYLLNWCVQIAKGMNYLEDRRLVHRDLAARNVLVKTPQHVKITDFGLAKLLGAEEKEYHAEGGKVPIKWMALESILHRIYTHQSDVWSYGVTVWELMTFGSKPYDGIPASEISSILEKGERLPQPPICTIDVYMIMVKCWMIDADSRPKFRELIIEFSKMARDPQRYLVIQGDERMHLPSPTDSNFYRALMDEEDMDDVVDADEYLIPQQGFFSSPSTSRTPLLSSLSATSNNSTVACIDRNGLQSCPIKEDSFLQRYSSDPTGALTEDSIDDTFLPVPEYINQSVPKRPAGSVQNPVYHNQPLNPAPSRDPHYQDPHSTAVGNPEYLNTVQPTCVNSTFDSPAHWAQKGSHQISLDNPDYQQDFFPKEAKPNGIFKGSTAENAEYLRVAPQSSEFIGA
Structure (SMILES),composite z-score [1],z-score [2],z-score [3],z-score [4],composite z-score [5],z-score [6],composite z-score [7],composite z-score [8],composite z-score [9],composite z-score [10],composite z-score [11],composite z-score [12],composite z-score [13],z-score [14],composite z-score [15],composite z-score [16],composite z-score [17],composite z-score [18],composite z-score [19],composite z-score [20]
CC(C)(C)OC(=O)CC[C@]1(C(=O)NCC(O)CO)N=C(c2ccc(OCCCO)cc2)O[C@H]1c1ccccc1N=[N+]=[N-] (stereo not given in full),0.98,-0.652 (inactive),-0.0793 (inactive),-0.517 (inactive),3.62,0.821 (inactive),0.595,0.187,0.398,0.0506,1.18,1.24,1.31,-0.254 (inactive),1.4,-0.0629,-0.0913,0.352,0.175,-0.0171
COCCCNC(=O)[C@@]1(CCC(=O)OC(C)(C)C)COC(c2ccc(OCCCO)cc2)=N1,1.59,-0.649 (inactive),0.132 (inactive),-2.07 (inactive),3.51,0.488 (inactive),-0.0906,0.337,0.571,-0.13,1.64,0.117,0.523,-1.09 (inactive),0.693,0.986,-0.106,0.219,-0.0833,0.64
CCOC(=O)C[C@H]1[C@H](OC(=O)c2ccccc2-c2ccccc2)[C@@H](NC(=O)C2CCCCC2)c2cc(OCCCO)ccc2N1C(=O)c1ccc2ccccc2n1,1.39,0.362 (inactive),0.233 (inactive),0.495 (inactive),1.34,-1.06 (inactive),0.0569,0.431,0.89,0.0754,0.486,-0.0483,-0.334,0.0681 (inactive),0.679,0.452,0.27,0.845,0.483,-0.286
CCCc1cc2c(n1CCc1ccc(Cl)cc1)C(C)C1CN(C(=O)c3ccccc3)C(C)(C(=O)OC)C21 (stereo not given),0.396,0.318 (inactive),-0.29 (inactive),1.03 (inactive),3.31,-2.17 (inactive),0.342,-1.01,1.04,0.131,0.462,1.64,1.59,3.17 (inactive),0.464,-0.014,-0.403,0.252,-1.92,1.24
CC(C)NC(=O)[C@@H]1c2ccccc2C(=O)N(Cc2ccccc2C(F)(F)F)[C@H]1c1ccc(CO)cc1,-0.123,-0.202 (inactive),0.163 (inactive),-1.04 (inactive),2.36,-0.327 (inactive),-0.241,-0.238,0.0828,0.668,1.68,1.35,0.218,0.438 (inactive),0.697,-0.295,-0.08,0.147,-0.393,-0.349
CC(C)C[C@H]1NC(=O)C([C@@H](C)OCc2ccccc2)NC(=O)[C@@]23C(=O)N[C@@H](Cc4ccccc4)C2[C@H](C)[C@@]2(C)O[C@H]2C3/C=C/C/C=C\CNC1=O (stereo not given in full),1.55,-0.099 (inactive),-1.21 (inactive),0.206 (inactive),2.01,-0.281 (inactive),0.039,0.697,1.1,0.138,0.884,-0.261,-0.493,-0.138 (inactive),1.03,1.12,0.583,1.47,0.917,1.24
CC1CC/C=C\[C@H]2OC34C=CCN(CCN5CCOCC5)C(=O)[C@H]3N(CCCO)C(=O)[C@@H]4C2C(=O)O1 (stereo not given in full),-0.536,0.236 (inactive),-0.218 (inactive),0.585 (inactive),-0.299,-0.546 (inactive),-0.21,-0.639,-0.271,-0.239,0.367,-0.399,-0.141,0.316 (inactive),-0.188,-0.0682,-0.555,-0.59,-0.235,1.39
C=CCC(OC(C)=O)[C@@H]1[C@@H](N(Cc2cc3ccccc3o2)C(=O)c2cccc3ccccc23)c2cc(OCCCO)ccc2N1C(=O)c1ccc2ccccc2n1 (stereo not given in full),0.109,0.472 (inactive),-0.8 (inactive),0.12 (inactive),0.588,1.06 (inactive),-0.0285,0.728,-0.127,-0.182,-0.408,0.749,0.317,-0.73 (inactive),0.169,0.0025,0.3,-0.0659,0.121,1.1
CC(C)C[C@@H]1NC(=O)[C@@H]2C[C@H](C(=O)NCCCCCCNC(=O)CS)[C@H](c3cccc(OCCO)c3)N2C1=O,1.54,0.509 (inactive),0.679 (inactive),1.52 (inactive),2.84,-0.616 (inactive),-0.0124,1.66,1.02,0.0618,1.65,-0.0594,0.237,-0.356 (inactive),1.31,1.29,0.876,1.52,1.4,0.626
